# Most compounds without a hit are left out; they make up all but 17% or so of the library.
# DT40 TDP1 CPT: growth inhibition of DT40 Tdp1-/-;hTDP1 cells with camptothecin (screen for TDP1 inhibitors) | chicken DT40 Tdp1-/-;hTDP1 cells + 20 nM CPT, ATP luminescence, 48 h | Potency, µM (top dose mostly 46.2 µM), hits mostly inhibitors | hit rate 12% among 420,000 | AID 686979; note: nearly all actives have a fitted effect of over 55% in size
#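 Cell growth measured by CellTiter-Glo luminescence after a minimum 48 h, 37 C compound exposure with 20 nM CPT in Tdp1-knockout DT40 cells stably expressing hTDP1, seeded 400/well; qHTS titration format.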
# TDP1 block: blocks human tyrosyl-DNA phosphodiesterase 1; Q9NUW8; recombinant TDP1, AlphaScreen DNA substrate cleavage; Potency, µM (doses to about 130 µM), hits mostly inhibitors; hit rate 0.28% among 350,000; note: nearly all actives have a fitted effect of over 40% in size
# Target sequence (Q9NUW8 whole entry, looked up): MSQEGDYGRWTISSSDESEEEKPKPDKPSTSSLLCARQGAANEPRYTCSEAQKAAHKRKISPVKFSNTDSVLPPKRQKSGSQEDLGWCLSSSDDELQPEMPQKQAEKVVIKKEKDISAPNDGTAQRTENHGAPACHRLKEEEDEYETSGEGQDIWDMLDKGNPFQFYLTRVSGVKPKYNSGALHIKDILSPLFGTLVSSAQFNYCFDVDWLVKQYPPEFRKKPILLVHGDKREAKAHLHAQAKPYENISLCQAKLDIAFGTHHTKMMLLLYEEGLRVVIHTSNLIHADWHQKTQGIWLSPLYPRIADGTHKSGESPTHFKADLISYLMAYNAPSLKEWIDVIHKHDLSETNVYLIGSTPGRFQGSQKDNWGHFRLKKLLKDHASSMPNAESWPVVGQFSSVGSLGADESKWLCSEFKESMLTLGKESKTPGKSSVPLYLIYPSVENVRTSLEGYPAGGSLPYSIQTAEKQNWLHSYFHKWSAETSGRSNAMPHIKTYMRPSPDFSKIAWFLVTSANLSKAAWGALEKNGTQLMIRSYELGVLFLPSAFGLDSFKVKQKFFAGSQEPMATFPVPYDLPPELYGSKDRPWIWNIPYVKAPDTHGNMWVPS
#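 E. coli-derived human Tdp1, 1 nM final. Cpd preinc 15 min RT; substrate 15 nM final, 5 min RT; AS bead mix 10 ug/ml final, 10 min RT. Signal loss = tyrosine-FITC cleavage. No-enzyme wells = max signal.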
# TDP1 cell noCPT: qHTS for Inhibitors of human tyrosyl-DNA phosphodiesterase 1 (TDP1): qHTS in cells in absence of CPT. Potency, µM (titrated, usually from 46.2 µM), most hits filed as inhibitors. AID 686978, 2013. DT40 Tdp1-/- hTDP1 cells, no CPT, ATP luminescence, 48 h. hit rate 15% among 420,000; note: nearly all actives have a fitted effect of over 55% in size
#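 Luminescent ATP content (CellTiter-Glo) served as the growth readout. Knockout chicken DT40 cells expressing human TDP1 were exposed to compounds without camptothecin for a minimum 48 hr at 37 °C.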
# ClpP mod: qHTS Assay for Activators of ClpP. ATP-dependent Clp protease proteolytic subunit (Bacillus subtilis (strain 168)), P80244. purified B. subtilis ClpP, FRET peptide cleavage, 20 min. Potency, µM (titrated, usually from 57.5 µM). hit rate 1.9% among 340,000. AID 651965, 2013; active = well fitted falling curve with a large enough effect; inconclusive = small, poorly fitted or top-dose-only effect; inactive = no such curve, though single readings can be large or run the other way; note: the source files actives as falling curves though it sought activators and does not explain the sign; nearly all actives have a fitted effect of over 65% in size
#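 ClpP 10 microg/mL final, pH 8 Tris/KCl buffer with BSA, glycerol, Tween-20; compound pinned in; FRET-FV substrate; RT 20 min; Ex320/Em430; ΔFRET vs ADEP 5.8 microM, DMSO, no enzyme.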
# A number is an active result; i = inactive; ? = inconclusive; nt = not tested or not shown; [ ] = dose if it differs, or a comment. Unless noted, calls come from the whole dose curve; as a rule, active = well fitted curve in the direction sought with a large enough effect; inconclusive = small, poorly fitted or top-dose-only effect, or another doubt; inactive = no such curve, though single readings can be large; an effect the other way counts as inactive or inconclusive.
SMILES,DT40 TDP1 CPT,TDP1 block,TDP1 cell noCPT,ClpP mod
CCCCCCn1c(=O)c(C(=O)N/N=C/c2cccc(F)c2)c(O)c2ccccc21,0.92µM,i,1µM,nt
CCOC(=O)c1c(Nc2cc(C)cc(C)c2)nnc(-c2ccccc2)c1-c1ccccc1,11.6µM,nt,14.6µM,i
O=C(Nc1nc(-c2ccc(F)cc2)cs1)c1cccnc1,i,i,?,i
Cc1ccc(-c2nc(NC(=O)CSc3nnc4scc(-c5ccccc5)n34)ns2)cc1,18.4µM,nt,20.6µM,i
COc1ccc(Nc2nc(-c3cc4cccc(OC)c4oc3=O)cs2)cc1,?,i,20.6µM,i
O=C(Nc1cccc(Cn2cccn2)c1)c1cc2c(s1)CCCC2,?,i,11µM,i
COc1ccc(-c2nn(C)c(=O)c3ccccc23)cc1NC(=O)COc1ccc(C)cc1,23µM,nt,18µM,i
Cc1cccc(-n2c(=O)c3ccccc3n(Cc3ccccc3C#N)c2=O)c1,i,i,i,i
C=CCOc1c(CNc2ccc(S(N)(=O)=O)cc2)cccc1OC,?,i,18.4µM,i
COC(=O)c1ccc(OCCOc2ccccc2)cc1,i,i,i,i
O=c1c2ccccc2n(Cc2ccccc2F)c(=O)n1-c1cccc(F)c1,?,i,15µM,?
CSc1nnc(CCNC(=O)c2ccccc2C(F)(F)F)n1-c1ccc(F)cc1,i[9.04 µM],nt,i,nt
CCCN(C(=O)c1sc2nc3n(c(=O)c2c1C)CCCC3)c1ccccc1C,18.4µM,i,?,i
COc1cccc(C(C)NC(=O)Nc2ccccc2Cl)c1 (stereo not drawn),20.6µM,i,?,i
Cc1ccccc1OCCC(=O)OCC(=O)NNC(=O)c1cccs1,i,i,i,i
COc1ccc(C)cc1-n1cnc2cc(C(=O)NC3CCCCCC3)ccc21,?,i,?,i
O=C(COC(=O)CNC(=O)c1cc(Cl)cc([N+](=O)[O-])c1)NC(=O)NCc1ccco1,i,i,i,i
COCCNC(=O)CSc1nc(-c2ccccc2)c(-c2ccccc2)o1,11.6µM,i,?,i
CC(NCCCSc1ccccc1)C(O)c1ccc(O)cc1 (stereo not drawn),?,nt,?,i
Nc1ccccc1Oc1ccc2ccccc2c1,i,i,?,i
Cc1ccc(NC(=O)COc2coc(CN3CCc4ccccc4C3)cc2=O)c(C)c1,?,i,?,i
CCc1ccccc1NC(=O)/C(=C/c1ccco1)c1ccccc1,?,i,18µM,i
O=C(Nc1ccc(N2CCC(N3CCCCC3)CC2)c(C(=O)O)c1)c1ccccc1,i,i,i,i
O=C(NNC(=O)c1ccccc1OCc1ccc(F)cc1)c1ccccc1O,6.5µM,i,5.2µM,i
Cc1cccc(-c2noc(CN(C(=O)c3ccccc3Cl)C(C)C)n2)c1,?,i,?,i
SMILES,DT40 TDP1 CPT,TDP1 block,TDP1 cell noCPT,ClpP mod
CCCc1cc(C(=O)N2CCCC(C(=O)c3ccc(Cl)cc3)C2)n(C)n1 (stereo not drawn),?,i,?,i
CCC(=O)N1CCc2cc(S(=O)(=O)N3CCN(c4ccccn4)CC3)ccc21,?,i,11.6µM,?
COc1ccc(NC(=O)c2cc3c(s2)-c2c(C)cccc2OC3)cc1Cl,?,i,?,25µM
CCCCc1ccc(NC(=O)c2ccc(=O)n(Cc3cccc(C)c3)c2)cc1,?,i,18µM,i
COc1cc(CNC(C)C23CC4CC(CC(C4)C2)C3)ccc1OCC(=O)NC(C)(C)C (stereo not drawn),i,nt,20.6µM,nt
Cc1ccc(S(=O)(=O)Nc2ccccc2/C=N/c2nc3ccccc3n2C(C)C)cc1,18µM,i,21µM,i
CCOc1ccccc1-c1cc(C(=O)N/N=C/c2ccc(O)c(OC)c2)c2ccccc2n1,1.46µM,i,0.581µM,i
CCc1c(C2CC2)ncn1Cc1cccc(-c2ccccc2)c1,1.8µM,nt,1.8µM,i
CN(C)c1ccc(/C=C/C(=O)c2ccc(O)cc2)cc1,?,nt,10.3µM,i
O=C(N/N=C/C(Cl)=C\c1ccccc1)c1ccco1,i,i,29µM,nt
COc1ccccc1NC(=O)CCSc1nc(C)cs1,i,i,i,i
CCOc1ccc(Cn2c(CNS(=O)(=O)c3ccc(C(C)(C)C)cc3)nc3cccnc32)cc1,?,i,?,i
Cc1ccc(S(=O)(=O)N2C[C@@H]3[C@H]4CC[C@H](C4)[C@@H]3[C@@H](C)C2CC(=O)c2ccccc2)cc1 (stereo partly drawn),?,i,23µM,i

# Screening data as filed in PubChem BioAssay.
